The sequences below were run against METTL21C (assay: pooled miR-30 sensor sort-seq; sequence = guide strand). Conditions: shRNA.
In the case of TATCTTGTTGGATTCTTCTAGG, the sensor-assay potency score (higher = more potent) is reported as -0.565. Work on TTCTTCTCAGCCTCTAACCAGC yielded a sensor-assay potency score (higher = more potent) of -1.05. For TCATAGTCGGTGCTGAACCTGA, the sensor-assay potency score (higher = more potent) was -0.238. TAAAAGATTGTATTGAAGGTTT showed a sensor-assay potency score (higher = more potent) of -0.706. TGTAGGAACAAATTTCTGGAGG showed a sensor-assay potency score (higher = more potent) of -0.694. Work on TGTTGTGTCAAAAACTTGCTTG yielded a sensor-assay potency score (higher = more potent) of 0.0873. TAGATTAACCAGATAATCTTAA showed a sensor-assay potency score (higher = more potent) of -0.406. For TTAGATATTTAGATTAACCAGA, the sensor-assay potency score (higher = more potent) was -0.625. In the case of TTCCTGGATGACAATCTCCTTT, the sensor-assay potency score (higher = more potent) is reported as -0.999. TTAGAAATTAGAAAGTTTCTGC was tested, and the sensor-assay potency score (higher = more potent) was 0.573. Work on ATCTGTAGGAACAAATTTCTGG yielded a sensor-assay potency score (higher = more potent) of -0.452. TAACTCTCTATGGATTCCTGGA gave a sensor-assay potency score (higher = more potent) of -0.728.

The sequences below were run against METTL21D in the same assay as above. Conditions: shRNA.
TTTGTCTTCTTAGCAACTCATT showed a sensor-assay potency score (higher = more potent) of -1.33. In the case of TTTAAGAAGAACTTGATGCTGA, the sensor-assay potency score (higher = more potent) is reported as 0.983. Work on TTCGTTGTTCATAACAACATAT yielded a sensor-assay potency score (higher = more potent) of -1.05.

From the OligoGym collection
Note: reference of the scale not given here.
